# Mdm2 MdmX PPI: human Mdm2/MdmX binding inhibition; O15151+Q00987; inhibition, % at 8 µM; actives 3% (n = 330,000); SaOS-2 split-luciferase Mdm2/MdmX complementation, luminescence;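 active = inhibition of at least 50% at 8 µM in the primary screen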
# PP1 inh: PP1-alpha (human) inhibition in PP5 counter-screen | P62136 | purified PP1alpha, OMFP fluorescence | inhibition, % at 6.7 µM | actives 0.9% (n = 320,000) | AID 2235;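 active = inhibition above the mean inhibition of all tested compounds plus 3 SD, computed separately for each screening campaign, cut at about 15% in these data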
# PP5 inh: PP5 (human) phosphatase inhibition | P53041 | purified PP5c, OMFP substrate fluorescence | inhibition, % at 6.7 µM | actives 0.18% (n = 320,000) | AID 1987;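 active = inhibition above the campaign's mean inhibition across all tested compounds plus 3 SD, cut at about 9.5% in these data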
# Target sequence (P53041 whole entry, looked up): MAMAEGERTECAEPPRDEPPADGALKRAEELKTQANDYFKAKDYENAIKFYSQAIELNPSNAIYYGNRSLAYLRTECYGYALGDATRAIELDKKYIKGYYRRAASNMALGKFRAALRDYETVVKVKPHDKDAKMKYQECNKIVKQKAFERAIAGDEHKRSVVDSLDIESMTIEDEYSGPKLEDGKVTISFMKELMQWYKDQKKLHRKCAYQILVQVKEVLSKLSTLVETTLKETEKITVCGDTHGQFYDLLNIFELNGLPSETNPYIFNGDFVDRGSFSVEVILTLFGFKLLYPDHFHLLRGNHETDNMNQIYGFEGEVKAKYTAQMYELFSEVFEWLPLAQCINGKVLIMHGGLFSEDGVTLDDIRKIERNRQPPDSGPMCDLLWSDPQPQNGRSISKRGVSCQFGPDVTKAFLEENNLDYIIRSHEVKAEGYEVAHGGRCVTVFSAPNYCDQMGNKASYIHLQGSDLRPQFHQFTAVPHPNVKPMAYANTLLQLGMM
# Beta cell apopt: beta cell apoptosis inhibition. INS-1E cytokine-induced death, ATP luminescence, 48 h; percent of positive-control rescue, neutral wells zero. protection from apoptosis, % (concentration not given with the values). actives 0.8% (n = 300,000);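 active = Every replicate reaches about 75%, or at least half do and their mean reaches it too, limit read from the data; inconclusive = At least half of replicates reach the limit but their mean does not; inactive = Under half of replicates reach the limit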;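 also: higher means more ATP so stronger rescue from cytokine killing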
# CSC inhib: blocks cancer stem cells | actives 1.1% (n = 300,000) | cancer stem cell-like cells viability, luminescence | inhibition, % at 7.5 µM; in the data active = inhibition above about 75%; inconclusive = no clear call, values can overlap the other calls; tested in HMLE shEcad cells
# Calb FLC: affects C. albicans growth with fluconazole; growth inhibition, % (concentration not given with the values); actives 0.57% (n = 300,000); C. albicans CaCi-2 (fluconazole-resistant clinical isolate) + fluconazole, Alamar Blue growth, 48 h; AID 1979;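 active = growth inhibition above about 58% in most replicates, limit read from the data, passing the limit was not always enough; inconclusive = exactly half the replicates above a set limit; inactive = most replicates below a set limit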;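 also: all wells also contain fluconazole at 8 µg/ml as a sub-toxic cotreatment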
# A number is an active result; i = inactive; ? = inconclusive; nt = no result shown. This is a sample that favours compounds with a hit; in the whole collection about 4.9% have one here.
SMILES,Mdm2 MdmX PPI,PP1 inh,PP5 inh,Beta cell apopt,CSC inhib,Calb FLC
Fc1ccc(CN2CC[C@H]3C=CCc4cccc(c43)C2)cc1,i,i,i,i,i,nt
CC(C)=CCC/C(C)=C/Cc1c(O)ccc(C(=O)/C=C/c2ccc(O)cc2)c1O,i,i,i,i,121,i
CC(NC(=O)C1CCC(C(=O)NC(C)c2ccccc2)CC1)c1ccccc1 (configuration not stated),i,i,i,237.8,110.0,i
CCC1CCCCN1C(=O)COc1ccc2c3c(c(=O)oc2c1)CCC3 (configuration not stated),i,i,i,i,nt,nt
Cc1cc(OC(C)C(=O)N(Cc2ccco2)C2CCS(=O)(=O)C2)cc(C)c1Cl (configuration not stated),i,i,i,i,i,i
CCNC(=S)NNC(=O)c1cc(-c2cccc(C)c2)nc2ccccc12,i,i,i,i,i,116
COc1ccc2cc(/C=N/NC(=O)c3ccc(CN(c4cccc(Cl)c4Cl)S(C)(=O)=O)cc3)c(Cl)nc2c1,i,i,i,i,85,i
CC1CCC(NC(=O)CCn2ccc3cc(S(=O)(=O)N4CCCC4)ccc32)CC1 (configuration not stated),i,i,i,i,i,i
Cc1ccc(-c2c[n+](Cc3ccc(Cl)cc3)c3n2CCC3)cc1,i,i,i,109,i,i
CC(Sc1ccc(Cl)cc1)C(=O)Nc1ccc2c(c1)OCO2 (configuration not stated),i,i,i,i,i,i
CC(C)(C)c1ccc(Oc2ccc(NC(=O)C3CC=CCC3C(=O)O)cc2)cc1 (configuration not stated),i,i,i,i,80,i
COc1ccc(/C=N/NC(=O)c2ccc(Br)cc2)cc1Cn1cc(Cl)cn1,i,i,i,i,i,i
CCCc1nc2ccccc2c(C(=O)OCC(=O)Nc2ccc(S(=O)(=O)N3CCOCC3)cc2)c1CC,i,i,i,i,91,i
CC(=O)NNC(=S)NC(=O)C(c1ccccc1)c1ccccc1,i,i,i,i,i,99
O=C(COC(=O)C1=NN(c2ccccc2)C(=O)CC1)Nc1ccc([N+](=O)[O-])cc1C(F)(F)F,i,i,i,i,i,nt
CC(=O)Nc1ccc2nc(NC(=O)c3ccc([N+](=O)[O-])o3)sc2c1,i,i,i,nt,i,i
COC(=O)C1=C(CN2CCc3ccccc32)NC(=O)NC1c1cc(C)ccc1C (configuration not stated),i,15.4,i,i,i,i
COC(=O)[C@H](Cc1ccccc1)N(Cc1ccccc1)S(=O)(=O)N(Cc1ccccc1)[C@@H](Cc1ccccc1)C(=O)OC,i,nt,nt,119,i,nt
COc1cccc(/C=N/Nc2ccnc(=O)[nH]2)c1O,i,i,i,92.7,i,i
CCNC(=S)N1CCN(C(=O)C(Cc2ccccc2)NC(C)=O)CC1 (configuration not stated),i,i,i,i,i,i
CCc1nc(N2CCN(Cc3ccc4c(c3)OCO4)CC2)c2oc3ccccc3c2n1,i,i,i,i,81,i
CCN(CC)CCSc1nc(O)c(-c2ccccc2)c(=O)n1-c1ccccc1,i,i,i,i,i,i
O=C(CN1CCN(c2ccccc2Cl)CC1)NC1CCCc2ccccc21 (configuration not stated),i,i,i,i,i,i
CCCOc1ccc(C2C(C(=O)c3ccc(C)o3)=C(O)C(=O)N2Cc2ccco2)cc1OCC (configuration not stated),i,35,i,i,i,i
O=C(NCc1cccnc1)c1sc2ccccc2c1Cl,i,i,i,i,i,i
SMILES,Mdm2 MdmX PPI,PP1 inh,PP5 inh,Beta cell apopt,CSC inhib,Calb FLC
Cc1cc(C)c(C)c(S(=O)(=O)NCc2ccc(C(=O)N3CCOCC3)cc2)c1C,i,i,i,i,i,i
CC(C)c1nc(N2CCN(C(=O)c3ccco3)CC2)c2c3c(sc2n1)CCCC3,i,i,i,i,i,89
COc1ccc(N/N=C(/C(C)=O)N2CCCc3ccccc32)cc1,i,i,i,i,88,i
O=C(NNC(=S)NC(=O)c1cccnc1)c1ccc(F)cc1,i,i,i,i,i,i
CN(C)c1ccc(CNc2ncnc3sccc23)cc1,i,i,i,i,i,85
CC(C)c1ccc(C2=C(O)c3ccccc3C(=O)C2=O)cc1,i,i,i,i,i,99
COc1ccc(-c2ccc3oc(-c4ccc(OC)cc4)c(-c4ccc(OC)cc4)c3c2)cc1,i,i,i,i,i,i
c1ccc2c(c1)OCC(CNc1ncnc3sccc13)O2 (configuration not stated),nt,i,i,107,i,80
Cc1ccc(NC(=O)CC2NCCNC2=O)cc1Cl (configuration not stated),i,i,i,i,i,120

# Screens from PubChem.
